# Results as given in PMC7862700, “An all-to-all approach to the identification of sequence-specific readers for epigenetic DNA modifications on cytosine”.
# Key:
# Assay in all cases: DAPPL (digital affinity profiling via proximity ligation, sequencing); 10 mM Tris-HCl pH 7.5, 50 mM NaCl, 1 mM DTT, 4% glycerol, room temperature, 30 min; GST-TFs on glutathione beads, 16-mer random dsDNA library, 0.1% formaldehyde crosslink after washing; high values mean tight binding
# FLI1 = molecular target: T1, FLI1 (Homo sapiens, UniProt Q01543 1-452); conditions: protein: recombinant; tags: N-terminal GST; dsDNA, one strand shown
# T1 sequence: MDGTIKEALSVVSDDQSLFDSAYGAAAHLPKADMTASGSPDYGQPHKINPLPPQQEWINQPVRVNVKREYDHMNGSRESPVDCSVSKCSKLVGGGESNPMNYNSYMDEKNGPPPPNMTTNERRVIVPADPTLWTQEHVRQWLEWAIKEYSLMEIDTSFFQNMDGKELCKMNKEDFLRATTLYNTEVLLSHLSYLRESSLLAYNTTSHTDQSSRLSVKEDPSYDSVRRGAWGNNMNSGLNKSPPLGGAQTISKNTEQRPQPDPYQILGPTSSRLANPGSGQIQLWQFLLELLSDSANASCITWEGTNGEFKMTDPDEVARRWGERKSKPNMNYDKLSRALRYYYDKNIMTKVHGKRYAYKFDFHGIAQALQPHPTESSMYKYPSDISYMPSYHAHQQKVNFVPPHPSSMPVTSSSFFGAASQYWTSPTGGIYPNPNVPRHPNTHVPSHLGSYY
# How it was run: (§1)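 Each value of binding signal is a hexamer's read frequency for a factor divided by the same hexamer's frequency in the tag-only sample. Barcoded, bead-captured GST fusions of human transcription factors made in yeast were pooled with that sample and incubated with 200 nmole of a random double-stranded 16-mer DNA library in Tris/NaCl/DTT/glycerol buffer at room temperature for 30 min. Washing, 0.1% formaldehyde crosslinking, proximity ligation, PCR and Illumina NextSeq500 sequencing followed.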
# ELK1 = molecular target: T2, ELK1 (Homo sapiens, UniProt P19419 1-428); conditions: protein: recombinant; tags: N-terminal GST; dsDNA, one strand shown
# T2 sequence: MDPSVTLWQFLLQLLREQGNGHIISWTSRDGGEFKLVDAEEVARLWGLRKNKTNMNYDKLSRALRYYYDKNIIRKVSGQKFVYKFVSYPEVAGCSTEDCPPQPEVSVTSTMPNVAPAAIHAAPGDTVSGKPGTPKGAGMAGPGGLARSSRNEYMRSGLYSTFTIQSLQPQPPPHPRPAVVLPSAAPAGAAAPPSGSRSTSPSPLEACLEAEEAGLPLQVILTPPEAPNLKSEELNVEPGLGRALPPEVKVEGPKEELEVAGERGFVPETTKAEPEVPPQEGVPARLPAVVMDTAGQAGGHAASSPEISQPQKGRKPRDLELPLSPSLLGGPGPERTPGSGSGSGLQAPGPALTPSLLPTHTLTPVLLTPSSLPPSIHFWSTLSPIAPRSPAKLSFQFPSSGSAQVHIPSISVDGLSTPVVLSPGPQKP
# How it was run: as §1
# GABPA = molecular target: T3, GABPA (Homo sapiens, UniProt Q06546 1-454); conditions: protein: recombinant; tags: N-terminal GST; dsDNA, one strand shown
# T3 sequence: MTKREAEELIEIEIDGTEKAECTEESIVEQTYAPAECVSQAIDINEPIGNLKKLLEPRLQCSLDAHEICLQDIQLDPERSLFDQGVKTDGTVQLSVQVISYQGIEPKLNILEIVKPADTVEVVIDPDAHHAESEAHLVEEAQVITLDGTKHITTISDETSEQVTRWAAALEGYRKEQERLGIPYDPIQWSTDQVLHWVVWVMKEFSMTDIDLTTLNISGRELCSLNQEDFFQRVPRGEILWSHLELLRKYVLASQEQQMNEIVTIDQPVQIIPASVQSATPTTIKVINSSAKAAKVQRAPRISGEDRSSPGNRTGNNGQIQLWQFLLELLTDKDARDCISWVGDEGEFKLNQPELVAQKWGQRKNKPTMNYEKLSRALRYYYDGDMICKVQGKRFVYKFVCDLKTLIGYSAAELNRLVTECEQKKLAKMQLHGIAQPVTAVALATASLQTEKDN
# How it was run: as §1
# ERG = molecular target: T4, ERG (Homo sapiens, UniProt P11308 1-479); conditions: protein: recombinant; tags: N-terminal GST; dsDNA, one strand shown
# T4 sequence: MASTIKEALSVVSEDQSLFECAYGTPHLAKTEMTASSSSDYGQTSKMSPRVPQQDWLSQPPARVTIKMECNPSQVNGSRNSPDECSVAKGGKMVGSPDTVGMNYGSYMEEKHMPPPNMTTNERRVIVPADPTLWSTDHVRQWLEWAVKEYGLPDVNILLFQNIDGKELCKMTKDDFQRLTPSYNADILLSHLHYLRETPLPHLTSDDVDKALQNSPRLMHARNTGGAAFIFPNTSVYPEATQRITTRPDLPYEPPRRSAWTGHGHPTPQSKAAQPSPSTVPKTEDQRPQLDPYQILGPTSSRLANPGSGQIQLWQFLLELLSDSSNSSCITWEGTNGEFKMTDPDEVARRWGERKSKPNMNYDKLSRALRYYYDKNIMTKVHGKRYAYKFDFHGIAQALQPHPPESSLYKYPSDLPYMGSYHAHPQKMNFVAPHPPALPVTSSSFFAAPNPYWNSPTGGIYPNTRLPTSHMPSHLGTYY
# How it was run: as §1
# ELF1 = ELF1 (Homo sapiens, UniProt P32519 1-619); conditions: protein: recombinant; tags: N-terminal GST; dsDNA, one strand shown
# Sequence of ELF1 (P32519 whole entry): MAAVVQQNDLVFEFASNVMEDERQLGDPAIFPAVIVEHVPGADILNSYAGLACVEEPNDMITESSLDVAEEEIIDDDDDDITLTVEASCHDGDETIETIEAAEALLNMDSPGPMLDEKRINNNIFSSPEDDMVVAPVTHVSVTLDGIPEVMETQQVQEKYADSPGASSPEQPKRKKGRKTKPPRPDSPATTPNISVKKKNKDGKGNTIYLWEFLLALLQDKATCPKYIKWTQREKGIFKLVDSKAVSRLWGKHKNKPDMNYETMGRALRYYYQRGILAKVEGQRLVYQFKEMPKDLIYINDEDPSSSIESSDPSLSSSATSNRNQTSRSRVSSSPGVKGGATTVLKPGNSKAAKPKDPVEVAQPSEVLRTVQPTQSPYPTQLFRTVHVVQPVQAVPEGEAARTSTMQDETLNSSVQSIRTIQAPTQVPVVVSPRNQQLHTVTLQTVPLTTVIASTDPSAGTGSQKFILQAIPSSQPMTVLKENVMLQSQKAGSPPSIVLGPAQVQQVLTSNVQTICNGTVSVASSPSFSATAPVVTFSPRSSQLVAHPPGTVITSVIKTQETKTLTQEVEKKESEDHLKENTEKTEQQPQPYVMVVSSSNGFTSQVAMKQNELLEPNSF
# How it was run: as §1
# EHF = molecular target: T5, EHF (Homo sapiens, UniProt Q9NZC4 1-300); conditions: protein: recombinant; tags: N-terminal GST; dsDNA, one strand shown
# T5 sequence: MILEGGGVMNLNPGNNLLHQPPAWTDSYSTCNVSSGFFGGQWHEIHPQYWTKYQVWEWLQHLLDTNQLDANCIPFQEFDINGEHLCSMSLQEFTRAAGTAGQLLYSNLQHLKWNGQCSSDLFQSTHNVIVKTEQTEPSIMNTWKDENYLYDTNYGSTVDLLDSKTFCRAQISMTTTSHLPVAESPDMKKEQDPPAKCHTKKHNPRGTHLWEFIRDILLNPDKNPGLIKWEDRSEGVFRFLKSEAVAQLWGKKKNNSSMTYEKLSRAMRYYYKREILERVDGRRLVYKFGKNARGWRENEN
# How it was run: as §1
# SPI1 = SPI1 (Homo sapiens, UniProt P17947 1-270); conditions: protein: recombinant; tags: N-terminal GST; dsDNA, one strand shown
# How it was run: as §1
# SPIB = SPIB (Homo sapiens, UniProt Q01892 1-262); conditions: protein: recombinant; tags: N-terminal GST; dsDNA, one strand shown
# Sequence of SPIB (Q01892 whole entry): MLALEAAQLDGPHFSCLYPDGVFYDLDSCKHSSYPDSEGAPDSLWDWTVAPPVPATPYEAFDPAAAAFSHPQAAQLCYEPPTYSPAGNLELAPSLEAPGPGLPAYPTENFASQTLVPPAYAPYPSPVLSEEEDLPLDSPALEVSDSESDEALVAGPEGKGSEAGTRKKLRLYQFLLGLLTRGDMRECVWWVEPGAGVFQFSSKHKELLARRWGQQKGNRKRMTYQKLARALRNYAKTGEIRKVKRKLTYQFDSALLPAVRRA
# How it was run: as §1
# ELK3 = molecular target: T6, ELK3 (Homo sapiens, UniProt P41970 1-407); conditions: protein: recombinant; tags: N-terminal GST; dsDNA, one strand shown
# T6 sequence: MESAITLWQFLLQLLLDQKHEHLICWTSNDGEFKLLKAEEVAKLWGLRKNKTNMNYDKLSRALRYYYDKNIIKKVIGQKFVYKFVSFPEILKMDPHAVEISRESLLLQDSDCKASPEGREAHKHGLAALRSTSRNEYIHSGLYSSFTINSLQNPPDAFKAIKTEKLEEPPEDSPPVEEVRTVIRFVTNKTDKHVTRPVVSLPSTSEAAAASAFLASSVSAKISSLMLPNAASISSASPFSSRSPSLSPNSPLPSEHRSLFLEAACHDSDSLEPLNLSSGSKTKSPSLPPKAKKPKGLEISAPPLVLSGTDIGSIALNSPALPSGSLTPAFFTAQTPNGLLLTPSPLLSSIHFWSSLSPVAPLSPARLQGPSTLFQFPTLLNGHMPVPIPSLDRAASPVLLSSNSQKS
# How it was run: as §1
# FEV = molecular target: T7, FEV (Homo sapiens, UniProt Q99581 1-238); conditions: protein: recombinant; tags: N-terminal GST; dsDNA, one strand shown
# T7 sequence: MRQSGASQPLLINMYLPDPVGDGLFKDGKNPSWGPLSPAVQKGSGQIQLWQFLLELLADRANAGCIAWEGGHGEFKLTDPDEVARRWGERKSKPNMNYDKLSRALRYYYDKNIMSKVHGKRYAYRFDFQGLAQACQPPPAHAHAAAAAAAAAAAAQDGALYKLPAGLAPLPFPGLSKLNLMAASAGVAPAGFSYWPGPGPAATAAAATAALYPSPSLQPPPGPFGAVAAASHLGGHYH
# How it was run: as §1
# ETV5 = ETV5 (Homo sapiens, UniProt P41161 1-510); conditions: protein: recombinant; tags: N-terminal GST; dsDNA, one strand shown
# Sequence of ETV5 (P41161 whole entry): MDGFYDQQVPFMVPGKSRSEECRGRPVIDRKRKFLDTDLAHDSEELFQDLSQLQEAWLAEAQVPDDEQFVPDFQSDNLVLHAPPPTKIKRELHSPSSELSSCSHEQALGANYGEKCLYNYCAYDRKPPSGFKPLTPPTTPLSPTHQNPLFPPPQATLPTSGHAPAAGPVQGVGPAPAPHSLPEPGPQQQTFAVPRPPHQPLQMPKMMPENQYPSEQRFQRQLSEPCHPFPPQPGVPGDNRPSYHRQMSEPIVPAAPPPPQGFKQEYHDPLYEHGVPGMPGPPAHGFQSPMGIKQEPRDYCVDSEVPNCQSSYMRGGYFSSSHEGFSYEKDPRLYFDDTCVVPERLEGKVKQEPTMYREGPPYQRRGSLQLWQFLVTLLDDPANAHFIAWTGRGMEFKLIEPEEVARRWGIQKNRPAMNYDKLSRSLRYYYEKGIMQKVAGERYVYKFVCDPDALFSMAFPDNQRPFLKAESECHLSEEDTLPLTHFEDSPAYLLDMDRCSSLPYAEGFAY
# How it was run: as §1
# HSF1 = HSF1 (Homo sapiens, UniProt Q00613 1-529); conditions: protein: recombinant; tags: N-terminal GST; chain copies: 3; dsDNA, one strand shown
# Sequence of HSF1 (Q00613 whole entry): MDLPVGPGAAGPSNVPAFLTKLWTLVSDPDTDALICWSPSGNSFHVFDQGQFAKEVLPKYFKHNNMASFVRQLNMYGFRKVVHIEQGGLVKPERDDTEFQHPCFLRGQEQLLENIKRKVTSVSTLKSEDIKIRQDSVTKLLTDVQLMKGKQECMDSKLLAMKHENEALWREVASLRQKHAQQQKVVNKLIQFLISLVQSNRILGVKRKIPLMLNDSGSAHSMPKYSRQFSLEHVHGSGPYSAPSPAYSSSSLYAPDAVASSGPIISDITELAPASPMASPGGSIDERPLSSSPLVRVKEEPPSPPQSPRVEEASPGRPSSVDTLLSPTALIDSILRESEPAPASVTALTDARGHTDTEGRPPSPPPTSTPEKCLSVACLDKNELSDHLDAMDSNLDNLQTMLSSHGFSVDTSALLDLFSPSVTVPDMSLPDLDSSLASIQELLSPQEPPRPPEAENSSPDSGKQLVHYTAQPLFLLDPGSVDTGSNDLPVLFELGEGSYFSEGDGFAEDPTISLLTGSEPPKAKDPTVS
# How it was run: as §1
# SPIC = molecular target: T8, SPIC (Homo sapiens, UniProt Q8N5J4 1-248); conditions: protein: recombinant; tags: N-terminal GST; dsDNA, one strand shown
# T8 sequence: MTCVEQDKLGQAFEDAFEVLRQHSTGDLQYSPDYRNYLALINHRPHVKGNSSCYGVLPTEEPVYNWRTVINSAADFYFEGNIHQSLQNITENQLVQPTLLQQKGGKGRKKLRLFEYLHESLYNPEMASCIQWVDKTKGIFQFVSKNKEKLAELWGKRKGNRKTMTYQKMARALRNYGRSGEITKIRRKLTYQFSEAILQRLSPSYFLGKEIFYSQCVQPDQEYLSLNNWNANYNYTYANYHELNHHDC
# How it was run: as §1
# ELF4 = ELF4 (Homo sapiens, UniProt Q99607 1-663); conditions: protein: recombinant; tags: N-terminal GST; dsDNA, one strand shown
# Sequence of ELF4 (Q99607 whole entry): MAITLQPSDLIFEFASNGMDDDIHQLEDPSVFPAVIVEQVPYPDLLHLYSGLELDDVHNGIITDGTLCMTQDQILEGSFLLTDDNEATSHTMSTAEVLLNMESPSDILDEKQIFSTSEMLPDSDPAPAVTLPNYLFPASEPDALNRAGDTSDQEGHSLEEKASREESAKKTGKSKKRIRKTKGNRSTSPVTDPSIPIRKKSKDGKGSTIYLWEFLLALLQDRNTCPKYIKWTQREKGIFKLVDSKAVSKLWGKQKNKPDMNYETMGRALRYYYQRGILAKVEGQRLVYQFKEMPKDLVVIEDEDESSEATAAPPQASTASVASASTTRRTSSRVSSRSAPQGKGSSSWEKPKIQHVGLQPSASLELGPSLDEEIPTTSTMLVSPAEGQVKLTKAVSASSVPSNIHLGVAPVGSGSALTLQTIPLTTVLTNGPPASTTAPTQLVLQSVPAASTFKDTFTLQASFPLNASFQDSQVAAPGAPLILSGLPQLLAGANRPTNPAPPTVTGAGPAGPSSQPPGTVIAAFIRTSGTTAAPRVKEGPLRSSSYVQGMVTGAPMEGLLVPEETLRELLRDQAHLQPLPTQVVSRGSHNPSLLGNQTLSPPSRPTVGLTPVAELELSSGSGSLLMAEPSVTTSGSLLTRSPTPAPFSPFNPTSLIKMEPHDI
# How it was run: as §1
# ELK4 = molecular target: T9, ELK4 (Homo sapiens, UniProt P28324-2 1-405); conditions: protein: recombinant; tags: N-terminal GST; dsDNA, one strand shown
# T9 sequence: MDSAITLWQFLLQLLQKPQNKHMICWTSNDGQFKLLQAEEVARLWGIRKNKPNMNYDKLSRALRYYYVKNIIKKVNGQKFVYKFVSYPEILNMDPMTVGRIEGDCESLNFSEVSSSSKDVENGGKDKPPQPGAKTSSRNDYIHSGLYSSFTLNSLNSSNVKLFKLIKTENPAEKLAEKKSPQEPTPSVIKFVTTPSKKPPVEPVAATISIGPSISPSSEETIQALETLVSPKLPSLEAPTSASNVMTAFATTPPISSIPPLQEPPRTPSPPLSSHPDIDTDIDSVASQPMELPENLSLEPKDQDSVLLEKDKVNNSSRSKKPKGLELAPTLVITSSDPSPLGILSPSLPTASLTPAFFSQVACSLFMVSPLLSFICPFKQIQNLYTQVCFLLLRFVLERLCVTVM
# How it was run: as §1
# ETV2 = molecular target: T10, ETV2 (Homo sapiens, UniProt O00321 1-342); conditions: protein: recombinant; tags: N-terminal GST; dsDNA, one strand shown
# T10 sequence: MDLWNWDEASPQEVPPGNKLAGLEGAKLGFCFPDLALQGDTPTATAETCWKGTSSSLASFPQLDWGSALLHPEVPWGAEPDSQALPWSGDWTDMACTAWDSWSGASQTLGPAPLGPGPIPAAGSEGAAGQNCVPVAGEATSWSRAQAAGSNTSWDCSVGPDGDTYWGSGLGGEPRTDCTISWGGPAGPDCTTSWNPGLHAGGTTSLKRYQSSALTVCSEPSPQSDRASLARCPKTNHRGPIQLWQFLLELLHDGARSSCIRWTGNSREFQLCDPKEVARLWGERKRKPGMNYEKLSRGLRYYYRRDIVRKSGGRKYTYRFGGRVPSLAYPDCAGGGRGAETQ
# How it was run: as §1
# ELF3 = molecular target: T11, ELF3 (Homo sapiens, UniProt P78545 1-371); conditions: protein: recombinant; tags: N-terminal GST; dsDNA, one strand shown
# T11 sequence: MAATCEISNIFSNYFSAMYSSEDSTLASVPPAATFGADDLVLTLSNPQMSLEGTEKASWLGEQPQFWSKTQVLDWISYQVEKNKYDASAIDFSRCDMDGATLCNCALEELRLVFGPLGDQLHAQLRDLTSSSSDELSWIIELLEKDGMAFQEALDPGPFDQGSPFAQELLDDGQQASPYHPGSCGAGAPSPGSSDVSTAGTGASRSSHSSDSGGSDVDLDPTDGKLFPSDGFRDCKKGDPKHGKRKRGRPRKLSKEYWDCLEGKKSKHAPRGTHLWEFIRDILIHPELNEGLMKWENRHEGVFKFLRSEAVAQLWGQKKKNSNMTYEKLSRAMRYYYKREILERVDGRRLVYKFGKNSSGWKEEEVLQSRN
# How it was run: as §1
# CRX = CRX (Homo sapiens, UniProt O43186 1-299); conditions: protein: recombinant; tags: N-terminal GST; dsDNA, one strand shown
# Sequence of CRX (O43186 whole entry): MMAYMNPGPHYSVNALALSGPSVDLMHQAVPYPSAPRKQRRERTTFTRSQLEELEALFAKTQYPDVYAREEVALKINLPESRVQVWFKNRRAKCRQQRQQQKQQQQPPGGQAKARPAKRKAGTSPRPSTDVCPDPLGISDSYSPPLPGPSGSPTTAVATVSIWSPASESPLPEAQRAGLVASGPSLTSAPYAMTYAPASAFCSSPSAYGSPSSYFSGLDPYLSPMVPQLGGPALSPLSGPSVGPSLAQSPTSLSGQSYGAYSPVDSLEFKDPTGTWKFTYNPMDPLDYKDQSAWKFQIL
# How it was run: as §1
# ETV1 = ETV1 (Homo sapiens, UniProt P50549 1-477); conditions: protein: recombinant; tags: N-terminal GST; dsDNA, one strand shown
# Sequence of ETV1 (P50549 whole entry): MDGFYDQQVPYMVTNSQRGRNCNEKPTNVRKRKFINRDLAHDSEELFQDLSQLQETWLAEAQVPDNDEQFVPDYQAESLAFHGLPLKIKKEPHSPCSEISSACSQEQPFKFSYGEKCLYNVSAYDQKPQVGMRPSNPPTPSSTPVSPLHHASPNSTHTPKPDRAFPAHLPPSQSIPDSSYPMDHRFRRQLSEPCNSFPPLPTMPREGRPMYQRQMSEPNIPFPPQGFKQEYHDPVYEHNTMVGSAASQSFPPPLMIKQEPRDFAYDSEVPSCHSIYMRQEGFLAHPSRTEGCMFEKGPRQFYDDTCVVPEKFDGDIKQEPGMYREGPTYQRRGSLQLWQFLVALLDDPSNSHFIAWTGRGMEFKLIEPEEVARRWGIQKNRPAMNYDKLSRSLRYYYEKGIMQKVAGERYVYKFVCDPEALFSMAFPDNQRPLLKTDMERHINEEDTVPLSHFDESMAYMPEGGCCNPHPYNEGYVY
# How it was run: as §1
sequence,measurement,setting,value
TTGCGA,binding signal,FLI1,"1.19 fold enrichment (6-mer frequency, TF over GST control)"
same,binding signal,ELK1,"1.08 fold enrichment (6-mer frequency, TF over GST control)"
same,binding signal,GABPA,"1.1 fold enrichment (6-mer frequency, TF over GST control)"
same,binding signal,ERG,"1.17 fold enrichment (6-mer frequency, TF over GST control)"
same,binding signal,ELF1,"1.16 fold enrichment (6-mer frequency, TF over GST control)"
same,binding signal,EHF,"1.13 fold enrichment (6-mer frequency, TF over GST control)"
same,binding signal,SPI1,"1.17 fold enrichment (6-mer frequency, TF over GST control)"
same,binding signal,SPIB,"1.23 fold enrichment (6-mer frequency, TF over GST control)"
same,binding signal,ELK3,"1.21 fold enrichment (6-mer frequency, TF over GST control)"
same,binding signal,FEV,"1.08 fold enrichment (6-mer frequency, TF over GST control)"
same,binding signal,ETV5,"1.15 fold enrichment (6-mer frequency, TF over GST control)"
same,binding signal,HSF1,"1.24 fold enrichment (6-mer frequency, TF over GST control)"
same,binding signal,SPIC,"1.35 fold enrichment (6-mer frequency, TF over GST control)"
same,binding signal,ELF4,"1.14 fold enrichment (6-mer frequency, TF over GST control)"
same,binding signal,ELK4,"1.11 fold enrichment (6-mer frequency, TF over GST control)"
same,binding signal,ETV2,"1.1 fold enrichment (6-mer frequency, TF over GST control)"
same,binding signal,ELF3,"1.16 fold enrichment (6-mer frequency, TF over GST control)"
same,binding signal,CRX,"1.15 fold enrichment (6-mer frequency, TF over GST control)"
same,binding signal,ETV1,"1.15 fold enrichment (6-mer frequency, TF over GST control)"
